# In the supplement of paper PMC6522484:
# ± gives the standard deviation of the averaged measurements.
# Experiments:
# DLD1 [1] = assay: cell viability (CellTiter-Glo) relative to plate median (fraction of plate median); higher = more viable cells; details: 10 µM, treatment time 24 h
# Procedure, shortened: (§1)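 Colorectal cancer cells expressing a stably transduced lentiviral TCF/Wnt firefly luciferase reporter were treated in 384-well plates with kinase inhibitor library compounds at a final 10 µM for 24 h. Firefly luciferase or CellTiterGlo luminescence was then read on parallel plates. Well signals were normalised to the plate median (webcellHTS2, additive, no log transformation) and averaged over two independent replicates.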
# HCT116 [2] = assay: as above; details: 10 µM; treatment time 24 h; reporter: TCF4/Wnt
# Procedure, shortened: as §1
# SW480 [3] = assay: as above; details: 10 µM; treatment time 24 h; reporter: 7TFP
# Procedure, shortened: as §1
# DLD1 [4] = assay: TCF/Wnt firefly luciferase reporter signal relative to plate median (fraction of plate median); higher = higher Wnt reporter signal; details: 10 µM, treatment time 24 h
# Procedure, shortened: as §1
# HCT116 [5] = assay: as above; details: 10 µM; treatment time 24 h; reporter: TCF4/Wnt
# Procedure, shortened: as §1
# SW480 [6] = assay: as above; details: 10 µM; treatment time 24 h; reporter: 7TFP
# Procedure, shortened: as §1
# DLD1 [7] = assay: cell viability (CellTiter-Glo) relative to plate median (fraction of plate median); higher = more viable cells; details: 5 µM; treatment time 24 h; reporter: 7TFP
# Procedure, shortened: (§2)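 Signals from firefly luciferase or CellTiterGlo readouts were normalised well by well to the plate median using webcellHTS2, additively and with no log transformation. They came from colorectal cancer cell lines stably holding lentiviral TCF/Wnt firefly luciferase reporters (7TFP or TCF4/Wnt), treated with library compounds at a final 5 µM for 24 h. The mean of two independent replicates is given.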
# HCT116 [8] = assay: as above; details: 5 µM; treatment time 24 h; reporter: TCF4/Wnt
# Procedure, shortened: as §2
# SW480 [9] = assay: as above; details: 5 µM; treatment time 24 h; reporter: 7TFP
# Procedure, shortened: as §2
# DLD1 [10] = assay: TCF/Wnt firefly luciferase reporter signal relative to plate median (fraction of plate median); higher = higher Wnt reporter signal; details: 5 µM; treatment time 24 h; reporter: 7TFP
# Procedure, shortened: as §2
# SW480 [11] = assay: as above; details: 5 µM; treatment time 24 h; reporter: 7TFP
# Procedure, shortened: as §2
Compound,cell viability (DLD1 [1]; reporter: 7TFP),cell viability (DLD1 [1]; reporter: TCF4/Wnt),cell viability (HCT116 [2]),cell viability (SW480 [3]),TCF/Wnt firefly luciferase reporter signal (DLD1 [4]; reporter: 7TFP),TCF/Wnt firefly luciferase reporter signal (DLD1 [4]; reporter: TCF4/Wnt),TCF/Wnt firefly luciferase reporter signal (HCT116 [5]),TCF/Wnt firefly luciferase reporter signal (SW480 [6]),cell viability (DLD1 [7]),cell viability (HCT116 [8]),cell viability (SW480 [9]),TCF/Wnt firefly luciferase reporter signal (DLD1 [10]),TCF/Wnt firefly luciferase reporter signal (SW480 [11])
c1ccc2c(-c3cnn4cc(-c5ccc(N6CCNCC6)cc5)cnc34)ccnc2c1,0.666 ± 0.25,0.874 ± 0.093,0.62 ± 0.14,0.8895 ± 0.0064,1.02 ± 0.014,1.08 ± 0.18,0.634 ± 0.3,1.35 ± 0.11,,,,,
Cc1[nH]c(/C=C2\C(=O)Nc3ccccc32)c(C)c1CCC(=O)O,0.941 ± 0.028,0.997 ± 0.061,1.08 ± 0.13,0.96 ± 0.044,1.93 ± 0.38,1.26 ± 0.41,1.4 ± 0.59,1.22 ± 0.16,,,,,
CC(=O)NCC(=O)N1[C@@H]2CC[C@H]1c1ccc(Nc3ncc(C(F)(F)F)c(NC4CCC4)n3)cc12,0.907 ± 0.028,1.04 ± 0.08,0.256 ± 0.13,0.877 ± 0.071,0.742 ± 0.09,1.24 ± 0.092,0.149 ± 0.0021,1.21 ± 0.11,,,,,
CCc1cnn2c(NCc3ccc[n+]([O-])c3)cc(N3CCCC[C@H]3CCO)nc12,0.985 ± 0.13,1.06 ± 0.021,0.809 ± 0.27,1.34 ± 0.042,0.462 ± 0.029,0.304 ± 0.03,0.128 ± 0.063,0.61 ± 0.33,,,,,
COc1ccc(-c2ccc3ncc4c(c3c2)n(-c2ccc(N3CCNCC3)c(C(F)(F)F)c2)c(=O)n4C)cn1,0.0998 ± 0.065,0.116 ± 0.084,0.0311 ± 0.011,0.273 ± 0.18,0.0479 ± 0.0086,0.0791 ± 0.014,0.0387 ± 0.017,0.148 ± 0.14,,,,,
COc1cc2c(Nc3ccc(NC(=O)c4ccccc4)cc3)ncnc2cc1OCCCN1CCOCC1,0.8075 ± 0.005,0.872 ± 0.042,1.01 ± 0.041,1.11 ± 0.021,1.13 ± 0.085,1.19 ± 0.2,1.42 ± 0.23,1.43 ± 0.057,,,,,
Nc1cc(C(F)(F)F)c(-c2cc(N3CCOCC3)nc(N3CCOCC3)n2)cn1,0.777 ± 0.073,0.9145 ± 0.0078,0.56 ± 0.069,1.105 ± 0.0071,0.383 ± 0.085,0.75 ± 0.071,0.502 ± 0.057,0.704 ± 0.036,,,,,
CNC(=O)c1ccccc1Nc1nc(Nc2ccc(N3CCOCC3)cc2OC)ncc1Cl,0.8225 ± 0.00071,0.933 ± 0.069,0.895 ± 0.049,1.02 ± 0.073,0.638 ± 0.0099,0.823 ± 0.17,1.22 ± 0.28,1.08 ± 0.014,,,,,
Oc1cc(O)cc(/C=C/c2ccc(O)c(O)c2)c1 [Piceatannol],1.12 ± 0.042,1.07 ± 0.057,1.19 ± 0.14,0.863 ± 0.0085,1.44 ± 0.15,1.66 ± 0.37,1.455 ± 0.0071,1.44 ± 0.12,,,,,
C[C@@H](Oc1cc(-c2cnn(C3CCNCC3)c2)cnc1N)c1c(Cl)ccc(F)c1Cl,0.882 ± 0.067,1.04 ± 0.042,0.674 ± 0.1,0.996 ± 0.048,0.833 ± 0.16,0.831 ± 0.077,0.978 ± 0.29,0.682 ± 0.15,,,,,
Cc1ccc(F)c(NC(=O)Nc2ccc(-c3cccc4[nH]nc(N)c34)cc2)c1 [Linifanib (ABT-869)],0.833 ± 0.063,0.948 ± 0.1,0.764 ± 0.03,0.883 ± 0.042,1.05 ± 0.086,1.33 ± 0.31,0.906 ± 0.15,0.872 ± 0.42,,,,,
CNC(=O)Nc1ccc(-c2nc(N3CC4CCC(C3)O4)c3cnn(C4CCC5(CC4)OCCO5)c3n2)cc1,0.902 ± 0.088,0.998 ± 0.045,0.805 ± 0.11,1.16 ± 0.028,0.356 ± 0.076,0.554 ± 0.12,0.617 ± 0.14,0.876 ± 0.1,,,,,
COc1ccc2c(OCc3nnc4ccc(-c5ccccc5)nn34)ccnc2c1,1.17 ± 0.05,1.06 ± 0.093,1.11 ± 0.05,0.909 ± 0.028,1.29 ± 0.028,1.27 ± 0.028,1.26 ± 0.035,1.16 ± 0.15,,,,,
COc1ccc(S(=O)(=O)N(C(C)=O)c2ccccc2/C=C/c2cc[n+]([O-])cc2)cc1,0.982 ± 0.14,1.17 ± 0.14,0.619 ± 0.28,1.14 ± 0.085,0.725 ± 0.03,1 ± 0.14,0.278 ± 0.0071,0.7 ± 0.083,,,,,
COc1cc2nccc(Oc3ccc(NC(=O)NC4CC4)c(Cl)c3)c2cc1C(N)=O [E7080 (Lenvatinib)],1.07 ± 0.085,0.932 ± 0.069,1.06 ± 0.11,0.966 ± 0.062,1.44 ± 0.078,1.2 ± 0.05,1.31 ± 0.3,0.927 ± 0.34,,,,,
CN(C)Cc1cccc(N/C(=C2\C(=O)Nc3cc(C(N)=O)ccc32)c2ccccc2)c1,1.15 ± 0.13,1.09 ± 0.057,1.09 ± 0.028,1.085 ± 0.0071,0.977 ± 0.23,0.982 ± 0.12,1.05 ± 0.095,1.14 ± 0.035,,,,,
Cc1ncc(-c2ccnc(Nc3ccc(S(C)(=O)=O)cc3)n2)n1C(C)C,1.25 ± 0.16,1.32 ± 0.099,0.766 ± 0.3,1.47 ± 0.05,0.499 ± 0.026,0.277 ± 0.063,0.156 ± 0.042,0.793 ± 0.035,,,,,
CCN1CCN(Cc2ccc(-c3cc4c(N[C@H](C)c5ccccc5)ncnc4[nH]3)cc2)CC1,0.92 ± 0.15,0.999 ± 0.1,0.938 ± 0.0014,1.115 ± 0.0071,0.905 ± 0.011,0.852 ± 0.22,1.08 ± 0.085,1.24 ± 0.057,,,,,
O=C(NOC[C@H](O)CO)c1ccc(F)c(F)c1Nc1ccc(I)cc1F,1.25 ± 0.064,1.05 ± 0.014,0.907 ± 0.058,1.11 ± 0.028,1.62 ± 0.17,1.28 ± 0.26,1.06 ± 0.028,1.75 ± 0.092,1.1 ± 0.064,0.895 ± 0.05,1.03 ± 0.05,1.34 ± 0.22,1.47 ± 0.071
O=C(Nc1cccc(Nc2ncc(Br)c(NCCc3cnc[nH]3)n2)c1)N1CCCC1,1.07 ± 0.05,1.02 ± 0.071,0.932 ± 0.016,1.16 ± 0.05,1.74 ± 0.31,1.39 ± 0.38,1.97 ± 0.11,1.33 ± 0.13,,,,,
